Source: PubChem BioAssay AID687001 (Broad Institute, 2013)
Entries with a potency or affinity are not part of this list.

target: Protein S100-A4 (Homo sapiens) (UniProt P26447); assay: human S100A4 peptide interaction inhibition curves – biochemical, fluorescence polarization, cherry-picked hits, dose response (AID 687001); conditions: FP, S100A4/TAMRA-myosin IIA peptide binding; series mostly up to 11 µM; activity change, negative = inhibition: at the top concentration;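 note: 0% = DMSO neutral control wells and -100% = TFP positive control wells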
Sequence (P26447 whole entry, looked up): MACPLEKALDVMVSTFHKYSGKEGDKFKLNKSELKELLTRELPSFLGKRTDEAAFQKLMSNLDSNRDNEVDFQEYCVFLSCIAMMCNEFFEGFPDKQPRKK

Activity change, negative = inhibition, inactive:
O=C(COC(=O)CCCN1C(=O)c2cccc3cccc(c23)C1=O)NC1CCS(=O)(=O)C1 (stereo not drawn) -3.93%
CC(=O)N1CC(=O)N2[C@H](CO)[C@@H](c3ccc(-c4ccc(C#N)cc4)cc3)[C@H]2C1 8.56%
CCOc1ccc(C(=O)NC2CCN(C(=O)Nc3ccc(F)cc3)CC2)cc1 2.33%
CC(=O)N1CC(C)Oc2ccc(S(=O)(=O)NC(CC(=O)O)c3cc(C)ccc3C)cc21 (stereo not drawn) 0.235%
CN(C)CC(=O)N1CC2(C1)[C@@H](c1ccccc1)[C@@H](CO)N2S(C)(=O)=O 1.25%
CCN(CC(=O)Nc1ccccc1C(F)(F)F)C(=O)c1ccc(NC(=O)c2cccs2)cc1 0.852%
CO[C@@H]1CN(C)C(=O)c2ccc(NC(=O)c3ccc(F)cc3)cc2OC[C@H](C)N(C(=O)CC2CC2)C[C@H]1C 6.86%
C[C@H](CO)N1C[C@H](C)[C@H](CN(C)C)Oc2cc(C3=CCCC3)ccc2S1(=O)=O 3.56%
CC1CC(C)CN(CCCNC(=O)c2cc3c(s2)-c2ccccc2OC3)C1 (stereo not drawn) -2.12%
Cc1cc(Br)ccc1NC(=O)CN(C)C(=O)c1ccc(-n2cncn2)c([N+](=O)[O-])c1 0.931%
CC(OCCN(C)C)C(=O)C12CC3CC(CC(C3)C1)C2 (stereo not drawn) -2.31%
O=C(c1ccccc1F)N1CC(=O)N2[C@@H](CO)[C@H](c3ccc(C#Cc4ccccc4)cc3)[C@@H]2C1 5.02%
Cc1ccc(S(=O)(=O)N2CCOCC2)cc1NC(=O)COC(=O)Cc1cccs1 -1.47%
Cc1noc(C)c1S(=O)(=O)N(C)C[C@H]1OCCCC[C@H](C)Oc2ccc(NS(=O)(=O)c3ccccc3)cc2C(=O)N([C@H](C)CO)C[C@@H]1C 17%
C[C@@H]1CN([C@@H](C)CO)C(=O)c2cc(NC(=O)c3ccncc3)ccc2O[C@@H]1CN(C)Cc1ccncc1 1.61%
Nc1cccc2c(=O)[nH][nH]c(=O)c12 -1.11%
CC(C)(C)OC(=O)C[C@H]1C/C=C\C[C@H](CC(=O)N[C@H](CO)Cc2ccccc2)C(=O)N[C@H](Cc2ccccc2)COC1=O 2.92%
C[C@@H]1CN([C@H](C)CO)C(=O)CCCn2nncc2CO[C@@H]1CN(C)S(=O)(=O)c1ccc2ccccc2c1 -2.22%
CN1CCN(S(=O)(=O)c2cccc(C(=O)NC3CCCC3)c2)CC1 -3.62%
CSc1cccc(NS(=O)(=O)c2ccc(-c3coc(C)n3)cc2)c1 1.05%
Cc1ccccc1CN1CCC(n2nccc2NC(=O)CCOc2ccccc2)CC1 2.69%
O=S(=O)(c1ccc2c(c1)CCCN2)N1CCCC2CCCCC21 (stereo not drawn) 3.23%
CCOC(=O)[C@]12CCCC=C1N(Cc1ccc3c(c1)OCO3)C(=O)[C@H](CC(=O)NCC1CCCCC1)C2 -3.59%
